Experimental findings from PubChem BioAssay (Tox21) are described below.

Inconclusive results are not listed. Calls of active or inactive are those of the source. Calls follow the shape of the dose curve; as a rule, active = well fitted cell-killing curve with a large enough effect in the repeat runs; inconclusive = weak or mixed curves; inactive = no such curve, though single readings can be large or run the other way.

The nature of this assay: qHTS assay to identify small molecule antagonists of the androgen receptor (AR) signaling pathway - cell viability counter screen (AID 743033; also: nearly all actives have a fitted effect of over 45% in size). The settings on record: AR-bla HEK293 viability, CellTiter-Glo luminescence, 16 h; series mostly up to 58.5 µM. From the text:
National Center for Advancing Translational Sciences [NCATS]
NIH Chemical Genomics Center [NCGC]
U.S. Environmental Protection Agency [EPA]
National Institutes of Environmental Health Sciences [NIEHS]
National Toxicology Program [NTP]
U.S. Food and Drug Administration [FDA]
Androgen receptor (AR), a nuclear hormone receptor, plays a critical role in AR-dependent prostate cancer and other androgen related diseases. Endocrine disrupting chemicals (EDCs) and their interactions with steroid hormone receptors like AR may cause disruption of normal endocrine function as well as interfere with metabolic homeostasis, reproduction, developmental and behavioral functions. To identify the compounds that inhibit AR signaling, GeneBLAzer AR-UAS-bla-GripTite cell line (Invitrogen, Carlsbad, CA, USA) containing a beta-lactamase reporter gene under control of an Upstream Activator Sequence (UAS) stably integrated into HEK293 cells was used to screen the Tox21 10K compound library. The cytotoxicity of the Tox21 compound library against the AR-bla cell line was tested in parallel by measuring the cell viability using CellTiter-Glo assay in the same wells.
Tox21 Assay Protocol Summary:
AR-bla cells were dispensed at 2,000 cells/5 uL of assay medium per well into black wall/clear-bottom 1536-well plates using a Multidrop Combi (ThermoFisher Scientific, Waltham, MA) dispenser. After the assay plates were incubated at a 37C and 5% CO2 for 4 hr, 23 nL of compounds dissolved in DMSO, positive controls or DMSO only was transferred to the assay plate by a Pintool station (Kalypsys, San Diego, CA), followed by addition of 1 uL of agonist (R1881) in culture medium using a Bioraptr Flying Reagent Dispenser (FRD) workstation (Beckman Coulter, Indianapolis, IN, USA). The plates were incubated at a 37C and 5% CO2 for 16 h. After 1 uL of LiveBLAzerTM B/G FRET substrate was added using a Bioraptr FRD, the plates were incubated at room temperature for 2 h and fluorescence intensity was measured by an Envision plate reader (PerkinElmer, Shelton, CT). For cell viability readout that measures cytotoxicity, 4 ul/well of CellTiter-Glo reagent was added into the assay plates using a Bioraptr FRD. After 30 min incubation at room temperature, the luminescence intensity in the plates was measured using a ViewLux (PerkinElmer) plate reader.
As to `O=S(=O)(c1ccc(Cl)cc1)c1cc(Cl)c(Cl)cc1Cl`, the result was inactive.

Consider `CCCCCCCCCCCC#N`, for which the call was inactive.

In the case of `Cc1ccc(N)cc1Cl`, the molecule was called inactive.

As for `CCOP(OCC)OCC`, the outcome was inactive.

Turning to `CCN(CC)CCO`, the result was inactive.

Regarding `CCC(C)(CC)c1cc(NC(=O)c2c(OC)cccc2OC)on1`, the result was inactive.

As to `CN(C)[C@@H]1C(=O)C(C(N)=O)=C(O)[C@@]2(O)C(=O)C3=C(O)c4c(O)cccc4[C@@](C)(O)[C@H]3C[C@@H]12`, the outcome was inactive.

For the molecule `Cc1cccc([N+](=O)[O-])c1`, the call was inactive.

As for `CCCCN(CC)C(=O)SCCC`, the molecule was called inactive.

As to `CC1OC(C)OC(C)O1` (stereo not given), the molecule was called inactive.

For the molecule `Cn1cc(-c2ccccc2)c(=O)c(-c2cccc(C(F)(F)F)c2)c1`, the molecule was classed as inactive.

As to `CCOP(=S)(OCC)Oc1cnc2ccccc2n1`, the outcome was inactive.

As to `CCCN(CCC)N=O`, the molecule was classed as inactive.

In the case of `CC1C=[C-]C=C1.[C-]#[O+].[C-]#[O+].[C-]#[O+].[Mn]`, the molecule was called inactive.

For `O=c1[nH]c(=O)[nH]c(=O)[nH]1`, the call was inactive.

In the case of `O=c1[nH]c2ccccc2c(=O)o1`, the result was inactive.

Take `COCCl`: the molecule was classed as inactive.

`CC(=O)C=C(C)C`: the molecule was called inactive.

Take `CC(C)C#N`: the call was inactive.

Consider `OCCN(CCO)CCO`, for which the call was inactive.

As for `Nc1ccc(Oc2ccc(N)cc2)cc1`, the molecule was classed as inactive.

For the molecule `O=S(=O)(c1ccc(O)cc1)c1ccc(O)cc1`, the call was inactive.

For `CN=C=S`, the call was inactive.

For the molecule `CCCCN(CCCC)SN(C)C(=O)Oc1cccc2c1OC(C)(C)C2`, the molecule was classed as inactive.

`c1ccc(-c2ccccc2)cc1`: the molecule was classed as inactive.

In the case of `C=C(C)CCl`, the call was inactive.

With `CCC[N+](=O)[O-]`, the molecule was called inactive.

On to `CN(C)CCO`, for which the call was inactive.

Regarding `O=[N+]([O-])c1ccc(Oc2ccc(Cl)cc2Cl)cc1`, the result was inactive.

As for `[N-]=[N+]=[N-]`, the result was inactive.

As for `CN1C(=O)CN=C(c2ccccc2)c2cc(Cl)ccc21`, the molecule was called inactive.

With `Clc1ccccc1Cl`, the molecule was called inactive.

`COC(=O)c1ccccc1N`: the molecule was called inactive.

Turning to `CC(C)NC(=O)N1CC(=O)N(c2cc(Cl)cc(Cl)c2)C1=O`, the molecule was classed as inactive.

Take `O=C(O)c1ccccn1`: the outcome was inactive.

As to `C=CCO`, the molecule was called inactive.

Take `CCOP(=S)(OCC)SCCSCC`: the molecule was classed as inactive.

Turning to `O=C1CCCN1`, the molecule was classed as inactive.

Regarding `c1ccc2c(c1)Oc1ccccc1O2`, the result was inactive.

Take `C1CN2CCN1CC2`: the molecule was called inactive.
